In PubChem BioAssay AID493076 (National Center for Advancing Translational Sciences (NCATS), 2011):
Some of the results follow. Records with an inconclusive call do not appear. Activity calls are given as the source filed them. Calls come from the whole dose curve; as a rule, active = well fitted curve in the direction sought with a large enough effect; inconclusive = small, poorly fitted or top-dose-only effect, or effect the other way, or another doubt; inactive = no such curve, though single readings can be large or run the other way. Residues, ends and D or L forms follow the SMILES beside them. *: point of attachment. OPac = O=C(CO*)c1ccccc1; Bz = O=C(c1ccccc1)*

Target: Thyrotropin-releasing hormone receptor (Homo sapiens) (UniProt P34981)
Sequence (P34981 whole entry, looked up): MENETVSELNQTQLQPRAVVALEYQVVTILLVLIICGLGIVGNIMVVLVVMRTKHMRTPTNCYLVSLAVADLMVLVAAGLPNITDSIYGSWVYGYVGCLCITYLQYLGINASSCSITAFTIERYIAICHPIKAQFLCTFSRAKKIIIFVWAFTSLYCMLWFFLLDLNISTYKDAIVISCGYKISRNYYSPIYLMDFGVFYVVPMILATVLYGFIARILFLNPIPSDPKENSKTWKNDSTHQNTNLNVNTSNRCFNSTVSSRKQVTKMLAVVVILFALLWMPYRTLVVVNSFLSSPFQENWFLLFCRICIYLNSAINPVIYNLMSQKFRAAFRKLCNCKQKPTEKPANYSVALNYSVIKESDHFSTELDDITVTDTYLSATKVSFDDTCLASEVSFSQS
Test: qHTS for Small Molecule Agonists and Allosteric Enhancers of Human TRH Receptor: Confirmation Screen for Enhancers
Settings: TRH receptor cell assay, enhancer confirmation qHTS; series mostly up to 46.1 µM
From the text: NIH Chemical Genomics Center [NCGC]
NIH Molecular Libraries Probe Centers Network [MLPCN]
Assay Submitter (PI): Marvin Gershengorn
This project aims to identify small drug-like molecules that activate (agonists) the thyrotropin releasing hormone (TRH) receptor (TRHR) or enhance its TRH-stimulated activity (allosteric enhancers). TRHR, a drug-accessible cell surface receptor expressed in specific brain regions, and its ligand TRH have been implicated in several central nervous system disorders, including depression and anxiety. Small molecule TRHR agonists or allosteric enhancers that are metabolically stable and able to cross the blood-brain barrier might serve as probes to elucidate the roles of brain TRH receptors in animal models, and might be valuable as lead compounds for the development of drugs to treat patients with central nervous system disorders.
Upon TRHR-Gq activation in TRHR cells, intracellular calcium is released from stores in the endoplasmic reticulum. […] This primary screen measures compound-induced enhancement of an EC20 stimulation of the receptor by its native ligand.
For the HTS assay freshly prepared cells are plated at a density of 2000/well in 3 ul of complete DMEM medium containing 10% serum in 1536-well plates and cultured over night at 37 C in a humidified incubator with 5% CO2. The next day, 2 ul of a no wash calcium dye (ABD Bioquest) was added to the cells and plates were incubated at room temperature for 1 hour. For the assay, assay plates were loaded into the FDSS kinetic plate reader. A 10 cycle (1 second/cycle) baseline measurement is taken and then the FDSS online 1536 pintool delivers 23 nl of compound library (as well as TRH controls) to the plate. The plate is measured for kinetically at 1 cycle/sec for 180 seconds and is considered to be the agonist portion of the assay (eg, compounds which activate a positive calcium response during this portion are flagged as potential agonists). Following the 180 second read, 1 ul of either an EC20 (positive modulation assay) is delivered by an onboard pipette head. Measurements are taken kinetically for an additional 180 seconds.
TRHR FDSS Screening Protocol
1. Reagent, 3 uL 2000 cells/well 1536 TC treated Black plate in media containing 10% FCS
2. Time, 18 hours, 33.5C 5% CO2 (cells grown at 37C)
3. Reagent, 2 uL ABD fluo-8 Ca dye
4. Time, 30 min-1.5hrs hours, Room temp (6 plates/batch)
5. Detector, EX 480/EM 530C, FDSS 10 cycles baseline (1sec/cycle)
6. Compound, 23 nL of stock solution from library
7. Detector, EX 480/EM 530C, FDSS 230 cycles (1sec/cycle) Agonist mode
8. Compound, 1 ul EC20 of TRH made up in HEPES HBSS, 10 nM final
9. Detector, EX 480/EM 530C, FDSS 100 cycles (1sec/cycle) Potentiator mode

outcome, inactive:
Cc1cc(C(=O)CCl)c(C)n1CC1COc2ccccc2O1 (stereo not given)
COc1ccc(Cl)cc1NC(=O)CN(C)Cc1ccc(OC)c(OC)c1
O=C(Nc1ccccc1)c1cccnc1Nc1ccccc1
CC1=C(C)CC(C(=O)NC(C)CCc2ccccc2)C(C(=O)O)C1 (stereo not given)
CCOc1ncccc1C(=O)OCC(=O)N1c2ccccc2CC1C (stereo not given)
NS(=O)(=O)c1cccc(NC(=O)CSc2nc3ccccc3n2-c2ccccc2)c1
CN(C(=O)CSc1nnc(Nc2ccccc2)s1)C1CCS(=O)(=O)C1 (stereo not given)
CSc1nnnn1-c1c(C)cc(C)cc1C
CC(=O)n1c(C=Nc2ccccc2)c(O)c2ccccc21
c1cnc(N2CCN(c3ccc4ccccc4n3)CC2)nc1
Cc1ccc(Cl)c(OCC(=O)N2CCc3ccccc3C2)c1
O=C1NC(=O)C2C1C(c1ccc([N+](=O)[O-])cc1)=NN2Cc1ccccc1 (stereo not given)
Cc1cc(C)c2nc3nc(C)cc(C)c3c(N)c2c1
COc1cc(C2C3=C(CCCC3=O)OC3=C2C(=O)CCC3)ccc1OCC(=O)Nc1ccccc1
Cc1c(/C=N\NC(=O)c2cc3ccccc3o2)c2ccccc2n1C
COc1ccc(CCn2ccc(O)c(Cc3ccc(Cl)cc3Cl)c2=O)cc1OC
O=C(CN1C(=O)c2cccc3cccc1c23)Nc1ccccc1
NC(N)=Nc1nc(-c2ccccc2)c2cc(Cl)ccc2n1
CCc1nnc(NC(=O)[C@@H](NC(=O)c2cccc(C)c2)C(C)C)s1
Cn1cccc1C1(C(F)(F)F)NCCNC1=O (stereo not given)
O=C1C(=O)N(CCCO)C(c2ccccc2)/C1=C(\O)c1ccc(Br)cc1 (stereo not given)
Cc1cccn2c(=O)c3cc(C(=O)NC4CCCCC4)sc3nc12
O=c1o[nH]c(-c2ccccc2)c1N=Nc1c(F)cccc1Cl
COC(=O)c1cc(N2CCNCC2)nc2ccccc12
COC(=O)C1=C(C)NC2=C(C(=O)c3ccccc32)C1c1ccc(-c2ccc(C(=O)O)cc2)o1 (stereo not given)
N#Cc1ccc(Oc2cc(C(F)(F)F)nc(-c3ccccn3)n2)cc1
C/C(=N/OC(=O)c1ccc(Br)cc1)c1ccc(C)cc1
Cc1csc(CN(C)C(=O)CC2C(=O)NCCN2CC(C)(C)C)n1 (stereo not given)
CCOC(=O)C1=C(O)/C(=C/c2cc(C)n(-c3ccccc3)c2C)N=C1C
CC(=O)N1CCN(CC(=O)Nc2ccc(C)c(F)c2)CC1
CCOc1cc(CN2CCCC(CO)(Cc3ccc(F)cc3F)C2)ccc1OC (stereo not given)
Cc1nn(Cc2ccccc2)c(C)c1C(=O)N1CCN(CC(=O)Nc2ccccc2Cl)CC1
O=C(CNC(=O)c1ccccc1)NCC(=O)OCC(=O)c1ccccc1 (Bz-Gly-Gly-OPac)
Cc1ccc(-c2cn(S(=O)(=O)c3cccc([N+](=O)[O-])c3)nc2N)cc1
COc1cc(/C=C(\C#N)c2nc3ccccc3[nH]2)ccc1O
CC(=O)c1cc(NC(=O)c2ccccc2)c(=O)oc1/C=C/N(C)C
CC(C)c1nnc(NC(=O)CCC(=O)N2CCN(c3cccc(Cl)c3)CC2)s1
CC1(C)Cc2c(cnn2-c2cccc(F)c2)C(NC(=O)c2cc[n+]([O-])cc2)C1 (stereo not given)
O=c1[nH]c2cccnc2n(CCNc2ncc(C(F)(F)F)cc2Cl)c1=O
Cc1ccc(S(=O)(=O)N2CCN(CC(=O)N/N=C/c3ccc(Br)s3)CC2)cc1
